Laboratory results: PubChem BioAssay AID1159580 (chemical genetic matrix, 2015)
Where “and” joins values, the source holds several entries; their conditions need not be identical. Equal values may be shown once. Out of some 5,500 compounds screened, about 2,000 (36%) were called active. About 18% were inconclusive and are not listed. Rule as the data show it: active = normalized growth mostly below about 0.91 (no sharp cut-off); inconclusive = no clear call, values can overlap the other calls; inactive = mostly above about 0.92. The list shows a part of the results.

Assay: chemical genetic growth profiling, strain panel (AID 1159580);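 also: tested at 20 µM; growth read once vehicle control cultures reached saturation at 30 °C; 1 = growth at the plate median or of vehicle wells; lower values mean less growth of the strain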
Settings: S. cerevisiae deletion strains, growth OD

Measured: normalized growth

CC1=C(/C=C/C(C)=C/C=C/C(C)=C/C=C/C=C(C)/C=C/C=C(C)/C=C/C2=C(C)CCCC2(C)C)C(C)(C)CCC1
active: locus YBR009C, strain hhf1, stronger effect = lower value 1.1 [resistant]
inactive: locus YAL021C, strain ccr4, stronger effect = lower value 0.978 | locus YAL026C, strain drs2, stronger effect = lower value 0.997 | locus YAL030W, strain snc1, stronger effect = lower value 0.995 | locus YBL061C, strain skt5, stronger effect = lower value 0.997 | locus YBR021W, strain FUR4, stronger effect = lower value 0.99 | locus YBR023C, strain chs3, stronger effect = lower value 0.992 | locus YBR171W, strain sec66, stronger effect = lower value 0.977 | locus YBR229C, strain ROT2, stronger effect = lower value 1.01 | locus YBR231C, strain swc5, stronger effect = lower value 1.02 | locus YBR279W, strain paf1, stronger effect = lower value 0.987 | locus YCL011C, strain gbp2, stronger effect = lower value 0.997 | locus YCL016C, strain dcc1, stronger effect = lower value 1.01 | locus YCL029C, strain bik1, stronger effect = lower value 1.02 | locus YCL061C, strain MRC1, stronger effect = lower value 0.995 | locus YCL069W, strain vba3, stronger effect = lower value 0.997 | locus YCR088W, strain abp1, stronger effect = lower value 0.995 | locus YDL005C, strain med2, stronger effect = lower value 0.998 | locus YDL035C, strain GPR1, stronger effect = lower value 1 | locus YDL040C, strain nat1, stronger effect = lower value 0.995 | locus YDL074C, strain BRE1, stronger effect = lower value 1 | locus YDL101C, strain DUN1, stronger effect = lower value 1.01 | locus YDL134C, strain PPH21, stronger effect = lower value 1.01 | locus YDL185W, strain tfp1, stronger effect = lower value 1.02 | locus YDL192W, strain arf1, stronger effect = lower value 1.02 | locus YDR001C, strain nth1, stronger effect = lower value 0.987 | locus YDR069C, strain doa4, stronger effect = lower value 0.994 | locus YDR101C, strain arx1, stronger effect = lower value 0.982 | locus YDR137W, strain rgp1, stronger effect = lower value 0.964 | locus YDR150W, strain NUM1, stronger effect = lower value 1.01 | locus YDR159W, strain sac3, stronger effect = lower value 1.01 | locus YDR162C, strain NBP2, stronger effect = lower value 1.02 | locus YDR195W, strain ref2 0.999 | locus YDR297W, strain sur2, stronger effect = lower value 1.02 | locus YDR318W, strain mcm21, stronger effect = lower value 1.01 | locus YDR334W, strain swr1, stronger effect = lower value 0.99 | locus YDR335W, strain msn5, stronger effect = lower value 0.997 | locus YDR388W, stronger effect = lower value 1.01 | locus YDR392W, strain spt3, stronger effect = lower value 0.982 | locus YDR502C, strain sam2, stronger effect = lower value 0.993 | locus YEL003W, strain gim4, stronger effect = lower value 1.02 | locus YEL037C, strain rad23, stronger effect = lower value 0.999 | locus YEL061C, strain CIN8 (second series), stronger effect = lower value 0.997 | locus YEL061C, strain CIN8, stronger effect = lower value 1.01 | locus YER015W, strain faa2, stronger effect = lower value 0.973 | locus YER016W, strain bim1, stronger effect = lower value 1 | locus YER110C, stronger effect = lower value 1 | locus YER111C, strain swi4, stronger effect = lower value 0.983 | locus YER155C, strain BEM2 (second series), stronger effect = lower value 1.04 | locus YER155C, strain BEM2, stronger effect = lower value 1.01 | locus YER167W, strain BCK2, stronger effect = lower value 1.01 | locus YFR010W, strain ubp6, stronger effect = lower value 1 | locus YGL078C, strain dbp3, stronger effect = lower value 0.996 | locus YGL086W, strain mad1, stronger effect = lower value 1.01 | locus YGL167C, strain pmr1, stronger effect = lower value 0.992 | locus YGL173C, strain kem1, stronger effect = lower value 1 | locus YGL227W, strain vid30, stronger effect = lower value 0.99 | locus YGL240W, strain doc1, stronger effect = lower value 1.02 | locus YGL248W, strain PDE1, stronger effect = lower value 1.01 | locus YGL253W, strain hxk2, stronger effect = lower value 0.949 | locus YGR135W, strain pre9, stronger effect = lower value 1.03 | locus YGR229C, strain SMI1, stronger effect = lower value 1 | locus YGR252W, strain gcn5, stronger effect = lower value 0.998 | locus YHR013C, strain ard1, stronger effect = lower value 0.967 | locus YHR027C, strain rpn1, stronger effect = lower value 1.01 | locus YHR030C, strain SLT2, stronger effect = lower value 1.02 and 1.01 | locus YHR079C, strain IRE1 (second series), stronger effect = lower value 1 | locus YHR079C, strain IRE1, stronger effect = lower value 1.04 | locus YHR094C, strain hxt1, stronger effect = lower value 0.999 | locus YHR129C, strain ARP1, stronger effect = lower value 1.01 | locus YHR142W, strain chs7, stronger effect = lower value 0.967 | locus YHR200W, strain rpn10, stronger effect = lower value 1.01 | locus YIL066C, strain RNR3, stronger effect = lower value 1.01 | locus YIL073C, strain SPO22, stronger effect = lower value 1.07 | locus YIL125W, strain kgd1, stronger effect = lower value 0.998 | locus YIR030C, strain dcg1, stronger effect = lower value 1 | locus YJL092W, strain hpr5, stronger effect = lower value 0.992 | locus YJL095W, strain BCK1 (second series), stronger effect = lower value 0.989 | locus YJL095W, strain BCK1, stronger effect = lower value 1.03 and 1.02 | locus YJL115W, strain asf1, stronger effect = lower value 0.996 | locus YJL129C, strain trk1, stronger effect = lower value 0.969 | locus YJL134W, strain LCB3, stronger effect = lower value 1.01 | locus YJL154C, strain vps35, stronger effect = lower value 0.999 | locus YJL164C, strain tpk1, stronger effect = lower value 1.01 | locus YJL166W, strain qcr8, stronger effect = lower value 0.955 | locus YJL168C, strain set2, stronger effect = lower value 1 | locus YJL187C, strain SWE1 (second series), stronger effect = lower value 1.01 | locus YJL187C, strain SWE1, stronger effect = lower value 0.995
